Screening data (PubChem)
Giardia killer: kills Giardia lamblia; Giardia lamblia trophozoite viability; activity change, % at 7.66 µM, hits read low; hit rate 0.15% among 340,000; AID 540267; in the data active means activity change below about -80%; inconclusive means between about -30% and that limit;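 further: parasites exposed to compound for two days anaerobically before the ATP read; on the % scale 0 is the no-effect control and ±100 the full control effect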
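Trophozoite viability was measured as ATP-dependent luminescence, read 15-30 min after reagent addition. Before that, parasites at 100 cells/well were exposed to compounds for 48 h, anaerobically, at 37 deg C.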
HepG2 tox: counter-screen for TGF-b inhibitors: cytotoxicity in HepG2 cells; Potency, µM (highest dose often 46.1 µM), for the others: top-dose activity change, negative = cytotoxicity, most hits filed as cytotoxic; AID 588856; hit rate 0.76% among 410,000; HepG2 CAGA-GFP viability, ATP luminescence, 18 h; further: potency means the concentration at half of the fitted maximal effect
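HepG2 CAGA-GFP cells (1000/well, DMEM with 1% FBS) received compound, then TGF-beta at 500 pg/mL final, and were incubated 18 hours at 37 degrees C. Viability was read by CellTiter-Glo luminescence. Media-only wells were set as complete cell-killing and DMSO as no toxicity.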
HT1080-NT tox: kills 2HG-producing HT-1080-NT fibrosarcoma cells. HT-1080-NT fibrosarcoma viability, CellTiter-Glo ATP luminescence, 48 h. Potency, µM (highest dose often 46.1 µM), without a hit: at the highest dose activity, negative = less viability, actives largely listed as cytotoxic. hit rate 1.6% among 360,000. AID 686970;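 further: NT is the 2HG producing partner of a matched IDH1 knockdown line; potency means the concentration at half of the fitted maximal effect; 0% = DMSO-treated cells and -100% = media-only wells without cells; nearly all actives have a fitted effect of over 55% in size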
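Read-out is CellTiter-Glo luminescence after 10 minutes at room temperature, following 48 hours' compound treatment of HT-1080-NT cells (750 cells/well, RPMI, 5% FBS, 37 degrees C).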
HT1080 IDH1KD tx: kills HT-1080 cells with IDH1 knockdown. HT-1080 IDH1 knockdown viability, ATP luminescence, 48 h. Potency, µM (titrated, usually from 46.1 µM), inactives show at the highest dose activity, negative = toxicity, actives largely listed as cytotoxic. AID 686971. hit rate 2% among 360,000;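 further: potency means the concentration at half of the fitted maximal effect; 0% = DMSO wells and -100% = cell-free medium wells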
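% activity derives from luminescence (CellTiter-Glo), normalised to DMSO and no-cell wells. HT-1080-IDH1KD cells, 750/well, had 48 h compound exposure at 37 °C.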
IL1B secr inh: blocks inflammasome-driven IL-1 beta release | THP-1 LPS/ATP IL-1B secretion, AlphaLISA, 16 h; hits give low values | AID 743279 | activity change, % at 57.5 µM | hit rate 4.7% among 360,000; in the data active means activity change below about -50%; inconclusive means mostly about -30% to -49%; further: on the % scale 0 is the no-effect control and ±100 the full control effect
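THP-1 cells pretreated 1 hr with compounds (up to 57.5 uM final), then stimulated with LPS (250 ng/mL final) plus ATP (1.25 mM final); secreted IL-1B measured by AlphaLISA after 16 hr, decreased signal indicating inhibition.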
TGFb inhibitor: TGF-b pathway inhibition | Potency, µM (doses to about 46.1 µM), for inactives: top-dose activity, negative = inhibition, hits mostly inhibitors | AID 588855 | hit rate 1.2% among 410,000 | HepG2 CAGA-GFP TGF-b/SMAD3 reporter, GFP fluorescence, 18 h; TGF-beta stimulated, 500 pg/mL final; further: potency means the concentration at half of the fitted maximal effect; on the % scale 0 is the no-effect control and ±100 the full control effect; nearly all actives have a fitted effect of over 65% in size
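Per well, imaged GFP fluorescence of HEPG2 CAGA-GFP cells gives the signal; cells get compound, then TGF-beta (500 pg/mL final), 18 h at 37 degrees C; %Activity versus -TGF-beta and +DMSO controls.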
Active calls of the source: *; ? = inconclusive; / = no result given. The list is not random: actives were taken first. Their share in the collection is about 6.5%. Unless noted, the call rests on the fitted dose curve; in most records, active means well fitted curve in the direction sought with a large enough effect; inconclusive means small, poorly fitted or top-dose-only effect, or another doubt; inactive means no such curve, though single readings can be large; an effect the other way counts as inactive or inconclusive.

SMILES	Giardia killer	HepG2 tox	HT1080-NT tox	HT1080 IDH1KD tx	IL1B secr inh	TGFb inhibitor
CN(CCOc1ccccc1Cl)Cc1ccccc1	-7.6	-8.2%	0.1%	11.4%	-19.5	6.0%
O=C1C2C3C=CC(C4CC34)C2C(=O)N1/N=C/c1ccc([N+](=O)[O-])o1 (stereo not drawn)	-19.5	-14.0%	2.59µM*	2.59µM*	-98.0*	-19.7%
COc1ccc2sc(NC(=O)NC(=O)c3c(Cl)cccc3Cl)nc2c1	?	-3.8%	-3.3%	-11.2%	-88.5*	-10.9%
O=C(Nc1ccc(N2CCN(C(=O)c3ccccc3)CC2)c(Cl)c1)c1ccc(Br)o1	5.0	-33.8%	7.08µM*	?	-100.7*	-3.6%
O=C(Nc1cccc(Cl)c1)N1CCN(C/C=C/c2ccccc2)CC1	5.8	-39.5%	-16.9%	-15.9%	-51.0*	-6.9%
COc1ccccc1CNC(=O)C1Cc2cc(S(=O)(=O)N3CCCC3)ccc2N1C(C)=O (stereo not drawn)	8.5	0.8%	0.8%	0.8%	9.5	10.9%
O=C1C2C(C(=O)N1/N=C/c1ccc([N+](=O)[O-])o1)C1C=CC2C12CC2 (stereo not drawn)	9.0	-101.5%	?	?	-91.0*	?
CC1(C(=O)N/N=C/c2ccc([N+](=O)[O-])o2)CC1(Br)Br (stereo not drawn)	-90.2*	11.2µM*	?	?	-90.1*	11.2µM*
COc1cccc(S(=O)(=O)NCC(=O)N2CCCC2)c1	-8.6	-1.4%	10.2%	13.3%	4.2	0.0%
CNC(=O)C1(C)Cc2c(-c3ccc(NC(C)=O)cc3)ccnc2O1 (stereo not drawn)	/	-7.0%	?	3.8%	3.1	33.3%
COc1ccc(Cl)cc1CN1C(=O)C(Cc2ccccc2)ON=C1C (stereo not drawn)	/	-12.4%	-19.7%	-11.0%	-18.7	3.5%
Cc1ccc2nc(-c3ccc4c(c3)OCCO4)cn2c1	?	-44.9%	3.66µM*	2.31µM*	54.2	-17.4%
Cc1ccc(C=Nc2ccccc2C(=O)Nc2ccccc2)cc1	?	-13.5%	10.0%	23.7%	21.9	-22.8%
CCS(=O)(=O)c1ccc(C(=O)Nc2ccccc2OC)c(Cl)c1Cl	-1.8	-1.8%	?	1.7%	-60.4*	-8.9%
CN(C)c1nc(N)nc(CSc2nnnn2-c2ccc(F)cc2)n1	-2.2	1.1%	0.4%	?	31.7	-22.5%
CC(=O)c1cccc(NC(=O)N2C3CCC2CC(O)(c2cccnc2)C3)c1 (stereo not drawn)	3.0	-10.2%	2.6%	-1.2%	-19.7	2.0%
CN(Cc1cccc(F)c1)C(=O)c1ccc(NS(=O)(=O)c2ccc3[nH]c(=O)[nH]c3c2)cc1	2.1	0.282µM*	-3.7%	-2.4%	-3.9	-15.9%
CCc1ccc(N=C2NC(=O)/C(=C/c3cc(OC)c(O)c(OC)c3)S2)cc1	9.9	-78.4%	-3.2%	-11.1%	11.3	?
c1ccc2c(NCCc3c[nH]c4ccccc34)c3ccccc3nc2c1	-12.1	-98.8%	?	?	-56.6*	?
COC(=O)N/N=C/c1ccc(-c2cccc(Cl)c2)o1	9.9	2.0%	6.2%	1.4%	-5.1	15.6%
CC(C)N(C(C)C)S(=O)(=O)c1ccc(N2CCc3ccccc3C2)nc1	2.2	-13.1%	?	?	-105.6*	-17.9%
CC(=O)c1ccc(NC(=O)Nc2ccc([N+](=O)[O-])cc2)cc1	8.5	9.4%	17.6%	14.3%	14.3	-20.8%
CC(=O)OC(/C(O)=C(\C#N)c1nc2ccccc2[nH]1)c1ccccc1 (stereo not drawn)	-5.8	-18.1%	8.91µM*	?	6.5	-9.6%
c1ccc(Cc2nnc3sc(-c4ccccn4)nn23)cc1	1.7	-16.7%	15.1%	-0.9%	12.0	-20.9%
Cc1ccc(C(=O)OCC(=O)NCc2ccc3c(c2)OCO3)o1	-5.3	1.3%	0.4%	15.4%	18.2	2.0%
SMILES	Giardia killer	HepG2 tox	HT1080-NT tox	HT1080 IDH1KD tx	IL1B secr inh	TGFb inhibitor
CCCC(=O)OCCNc1cc(SCc2ccco2)c2nonc2c1[N+](=O)[O-]	12.7	5.3%	?	23.1µM*	?	28.4%
CCN1C(=O)[C@@H]2[C@H](C1=O)[C@@H]1CC(C(=O)OC)=C[C@@H](C(=O)OC)C3C1=C(C(=O)C3(CC)CC)[C@@H]2C (stereo partly drawn)	3.2	-5.3%	12.9%	7.4%	2.5	-20.3%
O=C(Nc1cccc(F)c1)N1CCc2nc(NCc3cccc(Oc4ccccc4)c3)ncc2C1	/	-15.5%	23.1µM*	?	75.4	?
CC1CCc2c(c3ccccc3n2C(=O)CCl)C1 (stereo not drawn)	-24.5	-25.3%	-17.9%	-11.8%	-59.9*	-28.8%
CCOC(=O)C1CCCN(CCC(=O)Nc2ccc(Br)c(C)c2)C1 (stereo not drawn)	0.3	-5.4%	-16.9%	-10.3%	17.7	-13.3%
CC(=O)c1c(C)c(C)c2n1CCn1c(C)ccc1-2	3.9	-16.6%	6.4%	2.6%	27.1	-4.5%
CCCN(CC(=O)Nc1ccccc1C)C(=O)c1ccc(N2CCOCC2)c([N+](=O)[O-])c1	9.8	-9.9%	-5.0%	4.3%	-13.8	-6.6%
COc1ccc(C(=O)N/C(=C\c2ccco2)C(=O)OCc2ccco2)cc1	13.1	2.1%	-12.0%	3.2%	6.1	17.9%
CCOc1ccc(CNC(=O)c2ccc3c(c2)nc2n3CCOC2)cc1	/	4.9%	/	/	/	-1.3%
O=C(NC(NC(=S)Nc1ccc(Cl)cc1Cl)C(Cl)(Cl)Cl)c1cccc([N+](=O)[O-])c1 (stereo not drawn)	22.8	12.6µM*	?	?	-101.8*	?
N#CC1=C(N)N2C(=C(C#N)C1c1ccc(Br)cc1)Nc1ccccc12 (stereo not drawn)	-7.6	-43.1%	?	?	?	2.82µM*
COc1cc(CN2CCc3nc(Nc4ccc5c(c4)OCCO5)ncc3C2)cc(OC)c1OC	/	-21.6%	/	/	/	-7.5%
COc1ccc(S(=O)(=O)N2CCC[C@H]2C(=O)N2CCC[C@H]2C(=O)NCc2ccncc2)cc1C	/	/	1.1%	4.0%	-57.1*	/
Cc1ccccc1OC(C)c1nc(-c2ccccc2)no1 (stereo not drawn)	-7.3	1.1%	10.2%	9.1%	0.7	-3.5%
Cc1cccc(C)c1-c1ccc(CN2C(CC(C)C)C(=O)N(Cc3cn(CCO)nn3)CCS2(=O)=O)cc1 (stereo not drawn)	3.3	-83.8%	-10.9%	-19.5%	-56.7*	?
COC(=O)c1ccccc1NC(=O)c1nc(S(=O)(=O)Cc2ccccc2F)ncc1Cl	/	4.5%	/	/	/	-1.8%
Cc1ccc(Cn2c(=N)c(C(=O)NCC3CCCO3)cc3c(=O)n4ccccc4nc32)cc1 (stereo not drawn)	0.9	0.7%	-2.0%	-19.7%	-1.0	-2.8%
COCc1nnc(NC(=O)c2ccc(S(=O)(=O)N3CCCc4ccccc43)cc2)o1	5.8	-19.7%	14.6µM*	20.6µM*	105.3	-0.9%
